# Measured values reported in PMC12431657, “Discovery and mechanistic insights of dibenzoylmethane as a broad spectrum inhibitor of coronavirus” (PLOS Pathogens, 2025).
# Test system: HCoV-OC43
# Set-up: species or system RD
# Conditions: 24 h, 10 µM; inhibitor
row,SMILES,OC43 Inhibition rate
1,"Cc1c([C@H](C)[C@@H]2NC[C@@H](C)C[C@H]2O)ccc2c1C[C@H]1[C@H]2CC=C2C[C@@H](O)CC[C@@]21C [Veratramine, veratramine]",77.2
2,"CC1=C[C@]23C(=O)[C@@H](C=C(COC(=O)c4ccccc4)[C@@H](O)[C@]2(O)[C@H]1OC(=O)c1ccccc1)[C@H]1[C@@H](C[C@H]3C)C1(C)C [Ingenol 3,20-dibenzoate, ingenol 3,20-dibenzoate]",82.9
3,C=C1C(=O)O[C@@H]2[C@H]3O[C@]3(C)CC/C=C(\C)CC[C@@H]12 [Parthenolide],36.9
